Results published in PubChem BioAssay (EPA / NIEHS).
Records with an inconclusive call do not appear. Active and inactive are the calls of the source. Rule for the calls, unless noted: active = hit-call score of the fitted dose curve at least 0.9, where 1 is the maximum; inactive = score below 0.9.

What was measured:
[1] = read-out: Monokine induced gamma interferon (MIG), CXCL9 (gene 4283); test: BSK_3C_MIG: BioMAP Diversity Plus: 3C Assay for Monokine induced gamma interferon (MIG) Biomarker Activity (AID 2283021); details: primary human endothelial cells (HUVEC); actives raise or lower the signal;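 for AC50: MIG protein level measured by immunoassay in the treated endothelial cultures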
Method in brief: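 Read-out is ELISA detection of MIG on human umbilical vein endothelial cells, taken 24 h after dosing. Gain or loss of signal was scored relative to DMSO controls using bidirectional curve fitting.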

[2] = BSK_3C_SRB: Viability Assessment in the BioMAP Diversity Plus: 3C Assay (AID 2283023); details: primary human endothelial cells (HUVEC);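 note: fitted both ways against DMSO so a hit may be signal rise or drop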
Method in brief: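 Primary human umbilical vein endothelial cells in the 3C system were read 24 h after compound dosing. Total protein was stained with 0.1% sulforhodamine B after 10% TCA fixation and read at 560 nm, with bidirectional fitting against DMSO as baseline.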

[3] = read-out: Matrix Metallopeptidase 1 (MMP1), MMP1 (gene 4312); test: BSK_BE3C_MMP1: BioMAP Diversity Plus: BE3C Assay for Matrix Metallopeptidase 1 (MMP1) Biomarker Activity (AID 2283024); details: primary human bronchial epithelial cells; actives raise or lower the signal
Method in brief: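 Human bronchial epithelial cells (BE3C system) exposed to compound for 24 h; MMP1 then quantified by ELISA. Activity was fitted in both directions relative to DMSO.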

[4] = BSK_3C_Vis: BioMAP Diversity Plus: 3C Assay for Morphology Visualization (AID 2283025); details: primary human endothelial cells (HUVEC);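 note: fitted both ways so gain or loss versus DMSO counts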;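 for AC50: light microscopy image of cell morphology used as background control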
Method in brief: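 Chemicals were added to primary human umbilical vein endothelium, cells were incubated 24 h, and morphology was then visualized by light microscopy. Gain or loss of signal was fitted bidirectionally relative to DMSO.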

[5] = read-out: Pselectin, SELP (gene 6403); test: BSK_4H_Pselectin: BioMAP Diversity Plus: 4H Assay for Pselectin Biomarker Activity (AID 2283026); details: primary human endothelial cells (HUVEC); actives raise or lower the signal
Method in brief: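 ELISA read-out of P-selectin on human umbilical vein endothelium after 24 h of dosing. Values derive from bidirectional fitting relative to DMSO. Parallel SRB protein staining flagged overt cytotoxicity.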

[6] = BSK_4H_SRB: Viability Assessment in the BioMAP Diversity Plus: 4H Assay (AID 2283027); details: primary human endothelial cells (HUVEC);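 note: cells exposed to compound for 24 h before staining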;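 for AC50: curves fitted both ways versus DMSO so AC50 may be loss or gain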
Method in brief: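 Human umbilical vein endothelial cells were dosed with chemical and, after 24 h, fixed with 10% TCA, stained with 0.1% sulforhodamine B, and read at 560 nm to give total protein as a cytotoxicity measure. Bidirectional fitting relative to DMSO control.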

[7] = read-out: Thrombomodulin, THBD (gene 7056); test: BSK_3C_Thrombomodulin: BioMAP Diversity Plus: 3C Assay for Thrombomodulin Biomarker Activity (AID 2283029); details: primary human endothelial cells (HUVEC); actives raise or lower the signal
Method in brief: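 Read-out is ELISA of thrombomodulin on human umbilical vein endothelium 24 h after chemical dosing. Gain or loss of signal is scored relative to DMSO. Overt cytotoxicity is checked in parallel cultures by sulforhodamine B staining.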

[8] = read-out: Urokinase-type plasminogen activator receptor (uPAR), PLAUR (gene 5329); test: BSK_4H_uPAR: BioMAP Diversity Plus: 4H Assay for Urokinase-type plasminogen activator receptor (uPAR) Biomarker Activity (AID 2283030); details: primary human endothelial cells (HUVEC); actives raise or lower the signal
Method in brief: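 Primary human umbilical vein endothelial cells were exposed to chemical for 24 h before cell-surface uPAR was quantified by ELISA. Activity was fitted bidirectionally against the DMSO negative control baseline.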

[9] = read-out: Vascular endothelial growth factor receptor 2 (Homo sapiens) (UniProt P35968); test: BSK_4H_VEGFRII: BioMAP Diversity Plus: 4H Assay for Vascular endothelial growth factor receptor 2 (VEGFR2) Biomarker Activity (AID 2283031); details: primary human endothelial cells (HUVEC); actives raise or lower the signal;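 for AC50: cell-surface VEGFR2 protein level quantified by ELISA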
Method in brief: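 Primary human umbilical vein endothelial cells in the BioMAP 4H system were dosed with test chemical, and 24 h later VEGFRII was measured by ELISA. Activity was fitted bidirectionally against DMSO as negative control and baseline.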

[10] = read-out: Human Leukocyte Antigen - DR isotype (HLADR), HLA-DRA (gene 3122); test: BSK_BE3C_HLADR: BioMAP Diversity Plus: BE3C Assay for Human Leukocyte Antigen - DR isotype (HLADR) Biomarker Activity (AID 2283032); details: primary human bronchial epithelial cells; actives raise or lower the signal
Method in brief: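 ELISA read-out of HLA-DR on human lung bronchial epithelial primary cells, measured 24 h post-dosing. Both increases and decreases were scored relative to DMSO vehicle.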

[11] = read-out: Vascular cell adhesion molecule 1 (VCAM1), VCAM1 (gene 7412); test: BSK_4H_VCAM1: BioMAP Diversity Plus: 4H Assay for Vascular cell adhesion molecule 1 (VCAM1) Biomarker Activity (AID 2283033); details: primary human endothelial cells (HUVEC); actives raise or lower the signal
Method in brief: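 ELISA read-out of VCAM-1 on human umbilical vein endothelium 24 hours after chemical dosing; gain or loss of signal was fitted relative to DMSO, with sulforhodamine B staining of parallel cultures flagging overt cytotoxicity.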

[12] = read-out: Interferon-gamma inducible Protein 10 (IP10), CXCL10 (gene 3627); test: BSK_BE3C_IP10: BioMAP Diversity Plus: BE3C Assay for Interferon-gamma inducible Protein 10 (IP10) Biomarker Activity (AID 2283034); details: primary human bronchial epithelial cells; actives raise or lower the signal
Method in brief: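 Chemical is dosed onto human lung bronchial epithelial primary cells, cultures are incubated 24 h, and IP-10 is then quantified by ELISA. Gain or loss of signal is fitted in both directions relative to DMSO.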

[13] = read-out: Transforming growth factor beta 1 (TGFb1), TGFB1 (gene 7040); test: BSK_BE3C_TGFb1: BioMAP Diversity Plus: BE3C Assay for Transforming growth factor beta 1 (TGFb1) Biomarker Activity (AID 2283036); details: primary human bronchial epithelial cells; actives raise or lower the signal
Method in brief: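 Primary human lung bronchial epithelial cells; compound exposure 24 h; TGF-b1 by ELISA; bidirectional fit, DMSO baseline. Parallel SRB total-protein staining for cytotoxicity.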

[14] = read-out: Plasminogen activator inhibitor-1 (PAI1), SERPINE1 (gene 5054); test: BSK_BE3C_PAI1: BioMAP Diversity Plus: BE3C Assay for Plasminogen activator inhibitor-1 (PAI1) Biomarker Activity (AID 2283037); details: primary human bronchial epithelial cells; actives raise or lower the signal
Method in brief: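 Primary human lung bronchial epithelial cells; chemical dosing; 24 h; PAI-1 measured by ELISA; bidirectional fit referenced to DMSO as negative control.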

[15] = read-out: urokinase plasminogen activator (uPA), PLAU (gene 5328); test: BSK_BE3C_uPA: BioMAP Diversity Plus: BE3C Assay for urokinase plasminogen activator (uPA) Biomarker Activity (AID 2283038); details: primary human bronchial epithelial cells; actives raise or lower the signal
Method in brief: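 Human primary bronchial epithelial cells were exposed to chemical for 24 h, then uPA levels were measured by ELISA. Responses were fitted bidirectionally against DMSO as negative control and baseline. Parallel SRB staining of total protein gauged overt cytotoxicity.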

[16] = read-out: Urokinase-type plasminogen activator receptor (uPAR), PLAUR (gene 5329); test: BSK_BE3C_uPAR: BioMAP Diversity Plus: BE3C Assay for Urokinase-type plasminogen activator receptor (uPAR) Biomarker Activity (AID 2283039); details: primary human bronchial epithelial cells; actives raise or lower the signal
Method in brief: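 Human bronchial epithelial primary cells; chemical exposure 24 h; uPAR by ELISA; bidirectional fit vs DMSO control.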

[17] = biological target: human Vitamin D Receptor (VDR), VDR (gene 7421) (UniProt P11473); test: ATG_VDR_TRANS: Attagene TRANS-FACTORIAL HepG2 Assay for human Vitamin D Receptor (VDR) (AID 2283022; active = hit-call score of the fitted dose curve at least 0.9, where 1 is the maximum)
Chain of human Vitamin D Receptor (VDR), VDR (gene 7421) (P11473 whole entry, looked up, the tested form may be a part): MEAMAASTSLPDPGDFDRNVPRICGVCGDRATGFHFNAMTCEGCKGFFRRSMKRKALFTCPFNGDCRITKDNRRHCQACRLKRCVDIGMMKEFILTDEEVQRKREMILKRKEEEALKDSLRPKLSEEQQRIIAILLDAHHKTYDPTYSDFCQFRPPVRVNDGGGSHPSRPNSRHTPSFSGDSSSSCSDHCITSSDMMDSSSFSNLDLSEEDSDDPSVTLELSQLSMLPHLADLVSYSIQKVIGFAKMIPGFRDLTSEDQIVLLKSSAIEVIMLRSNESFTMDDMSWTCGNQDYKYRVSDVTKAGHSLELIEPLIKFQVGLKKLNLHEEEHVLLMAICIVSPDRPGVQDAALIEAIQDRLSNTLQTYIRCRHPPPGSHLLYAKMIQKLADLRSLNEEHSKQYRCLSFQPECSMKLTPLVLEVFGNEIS
Method in brief: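 HepG2 cells were transiently transfected with multiple GAL4-UAS reporter units, so signal reflects exogenous chimeric receptor-Gal4 activity. After 24 h compound exposure, reporter mRNA was measured by RT-PCR, fluorescent labelling and capillary electrophoresis, fitted for gain of signal versus DMSO.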

[18] = read-out: Monokine induced gamma interferon (MIG), CXCL9 (gene 4283); test: BSK_BE3C_MIG: BioMAP Diversity Plus: BE3C Assay for Monokine induced gamma interferon (MIG) Biomarker Activity (AID 2283035); details: primary human bronchial epithelial cells; actives raise or lower the signal;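 note: MIG protein measured by ELISA in BE3C cultures after 24 h of dosing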
Method in brief: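 ELISA read-out of MIG in human lung bronchial epithelial primary cultures, 24 h post-dosing. Bidirectional curve fit vs DMSO baseline.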

[19] = BSK_BE3C_SRB: Viability Assessment in the BioMAP Diversity Plus: BE3C Assay (AID 2283028); details: primary human bronchial epithelial cells
Method in brief: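 Human primary bronchial epithelial cells were exposed to test chemicals for 24 h. Total protein in parallel cultures was then measured by staining with 0.1% sulforhodamine B after 10% TCA fixation, with absorbance read at 560 nm. Activity was fitted bidirectionally against DMSO.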

Measured: AC50

C[Si]1(C)O[Si](C)(C)O[Si](C)(C)O[Si](C)(C)O1
not listed: [17] | [18] | [19]
inactive: all other assays above

Cc1ccc(C)c(O)c1C
not listed: [12] | [18] | [19]
inactive: all other assays above

COc1cc(/C=C/C(=O)CC(=O)/C=C/c2ccc(O)c(OC)c2)ccc1O
inactive: [17]

c1cc(-c2ccncc2)ccn1
active: [4] 39 µM
not listed: [3] | [12] | [19]
inactive: all other assays above

Oc1ccc2ccccc2c1N=Nc1ccccc1
active: [3] 3.97 µM | [11] 0.386 µM | [15] 2.47 µM
not listed: [17]
inactive: all other assays above

CC(=O)Oc1ccccc1C(=O)O
active: [8] 0.412 µM
not listed: [17] | [18]
inactive: all other assays above

O=C(OCCCCCOC(=O)c1ccccc1)c1ccccc1
not listed: [3] | [12] | [17] | [18] | [19]
inactive: all other assays above

CCCCCCCCCCCCCCCC
not listed: [12] | [17] | [18] | [19]
inactive: all other assays above

COc1cc(-c2nc(NC(=O)c3cc4cc(C)cc(C)c4n3CC(=O)O)sc2CCC2CCCCC2)c(OC)cc1Cl
inactive: [17]
active: [1] 5.26 µM | [2] 2.92 µM | [3] 4.37 µM | [4] 4.08 µM | [5] 3.63 µM | [6] 4.62 µM | [7] 23.6 µM | [8] 4.62 µM | [9] 4.37 µM | [10] 1.25 µM | [11] 4.36 µM | [13] 4.38 µM | [14] 0.877 µM | [15] 1.03 µM | [16] 4.47 µM
